“And” between values parts separate entries of the source, which are not always exact repeats. Equal values may be shown once. Results filed as inconclusive are left out. Where a call stands in place of a potency, no number is given. Where a structure was tested more than once in an assay, its records may differ in their call. The source made the active and inactive calls. Unless noted, the call rests on the fitted dose curve; in most records, active means well fitted curve in the direction sought with a large enough effect in the repeat runs; inconclusive means weak or mixed curves; inactive means no such curve, though single readings can be large; an effect the other way counts as inactive or inconclusive.
How the values were obtained:
[1] = qHTS assay to identify small molecule agonists of the androgen receptor (AR) signaling pathway in the presence of an antagonist - cell viability counter screen (AID 1259379); further: nearly all actives have a fitted effect of over 25% in size; further: potency means the concentration at half of the fitted maximal effect
How it was run: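 Fluorescence from CellTiter-Fluor, added after 15 hr and read 1 hr later, gave cell viability. Cells were MDA-kb2 exposed to compounds (15 concentrations) in the presence of 3.0uM nilutamide at 37C, 0% CO2.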

[2] = qHTS assay to identify small molecule agonists of the estrogen receptor beta (ER-beta) signaling pathway - cell viability counter screen (AID 1259380); further: nearly all actives have a fitted effect of over 30% in size; further: potency means the concentration at half of the fitted maximal effect
How it was run: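 Same-well viability counter screen. Cells: ER-beta-UAS-bla HEK293T, plated 6 hr before compound, in 2% charcoal-stripped FBS. Compound exposure 16 hr, 37C; viability by CellTiter-Glo luminescence after 30 min at room temperature.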

[3] = target: Androgen receptor (Homo sapiens) (UniProt P10275); assay: qHTS assay to identify small molecule agonists of the androgen receptor (AR) signaling pathway in the presence of an antagonist (AID 1259381; calls by dose curve; further: nearly all actives have a fitted effect of over 15% in size)
How it was run: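 Cells are MDA-kb2 (human breast carcinoma, MMTV-luc, AR/GR responsive). Nilutamide is present at 3.0uM final throughout; compounds are added at 15 concentrations and incubated 16hr at 37C before ONE-Glo luminescence detection.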

[4] = qHTS assay to identify small molecule antagonists of the estrogen receptor beta (ER-beta) signaling pathway - cell viability counter screen (AID 1259382); further: nearly all actives have a fitted effect of over 55% in size; further: potency means the concentration at half of the fitted maximal effect
How it was run: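 Following a 6 hr plating period, HEK293T cells carrying a UAS-driven beta-lactamase reporter under ER-beta control received compounds and 1nM E2 (final). After 16 hr at 37C and 2 hr substrate loading, CellTiter-Glo luminescence indicated viability.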

[5] = target: Estrogen receptor (Homo sapiens) (UniProt P03372); assay: qHTS assay to identify small molecule agonists of the estrogen receptor alpha (ER-alpha) signaling pathway in the presence of an antagonist (AID 1259383; calls by dose curve; further: top concentration of the series differs between compounds; nearly all actives have a fitted effect of over 15% in size)
How it was run: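 Cells are hormone-deprived for 5 days (charcoal-stripped FBS, no phenol red), plated for 24hr, spiked with 10.0nM ICI-182,780, then dosed at 15 concentrations. After 22hr at 37C, ONE-Glo luminescence reports ERE-luciferase activity.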

[6] = qHTS assay to identify small molecule agonists or antagonists of the thyroid stimulating hormone receptor (TSHR) signaling pathway - wild type cell line counter screen (AID 1259384; calls by dose curve)
How it was run: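 Wild-type Hek293 cells, 800/well, 18 h at 37C, then compound with Ro20-1724 for 30 min RT. cAMP by HTRF (cAMP-d2/anti-cAMP cryptate), 1 h RT, fluorescence read. 15 concentrations, triplicates.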

[7] = target: Thyrotropin receptor (Homo sapiens) (UniProt P16473); assay: qHTS assay to identify small molecule antagonists of the thyroid stimulating hormone receptor (TSHR) signaling pathway (AID 1259385; calls by dose curve; further: nearly all actives have a fitted effect of over 20% in size; further: potency means the concentration at half of the fitted maximal effect)
How it was run: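 TSHR-HEK293 cells (800/well) plated 18 h, then compounds with Ro20-1724 and TSH at 1.5 ng/mL final, 30 min at room temperature. cAMP quantified by HTRF (cAMP-d2/anti-cAMP-cryptate, 1 h); 15 concentrations in triplicate.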

[8] = qHTS assay to identify small molecule agonists of the estrogen receptor alpha (ER-alpha) signaling pathway in the presence of an antagonist - cell viability counter screen (AID 1259386);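 further: cells exposed to compounds for 22 h at 37 °C before the viability read; nearly all actives have a fitted effect of over 30% in size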; further: potency means the concentration at half of the fitted maximal effect
How it was run: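 Cells are starved of estrogens for 5 days in charcoal-stripped serum, seeded for 24hr and co-treated with ICI-182,780 (10.0nM final) and test compounds. After 22hr at 37C, viability is read as CellTiter-Fluor fluorescence.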

[9] = target: Progesterone receptor (Homo sapiens) (UniProt P06401); assay: qHTS assay to identify small molecule antagonists of the progesterone receptor (PR) signaling pathway (AID 1346795; active means well fitted inhibition curve with a large enough effect in the signal ratio in the repeat runs, not every such curve was filed as active; the % refers to the signal ratio; further: potency means the concentration at half of the fitted maximal effect)
How it was run: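 Beta-lactamase reporter, HEK293T PR-UAS-bla line; 2% charcoal-stripped FBS; 6 hr pre-incubation, 37C/5% CO2. Compound + R5020 1 nM final, 16 hr. LiveBLAzer B/G FRET substrate, 2 hr RT; fluorescence intensity read.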

[10] = qHTS assay to identify small molecule antagonists of the progesterone receptor (PR) signaling pathway - cell viability counter screen (AID 1346798); further: nearly all actives have a fitted effect of over 50% in size; further: potency means the concentration at half of the fitted maximal effect
How it was run: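 Luminescence readout (CellTiter-Glo, 30 min, RT) of viability in PR-UAS-bla HEK293T cells exposed to compound and R5020 agonist for 16 hr at 37C, 5% CO2; run in the same wells as the beta-lactamase reporter read.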

[11] = qHTS assay to identify small molecule agonists of the progesterone receptor (PR) signaling pathway - cell viability counter screen (AID 1346799; calls by dose curve; further: nearly all actives have a fitted effect of over 45% in size; further: potency means the concentration at half of the fitted maximal effect)
How it was run: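 HEK293T PR-UAS-bla, 3,000 cells/well, 2% charcoal-stripped FBS; 6 h settle, compound 16 h at 37C/5% CO2; LiveBLAzer 2 h RT, then CellTiter-Glo 30 min RT, luminescence read.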

[12] = qHTS assay to identify small molecule antagonists of the TGF-beta/Smad signaling pathway - cell viability counter screen (AID 1346824); further: nearly all actives have a fitted effect of over 50% in size; further: potency means the concentration at half of the fitted maximal effect
How it was run: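 SBE-bla HEK 293T cells, incubated overnight, then compound plus 0.25 ng/mL TGF-beta1 (stock added) for 5 hr at 37 C. Viability was read in the same wells by CellTiter-Glo luminescence after 30 min at room temperature.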

[13] = qHTS assay to identify small molecule agonists of the TGF-beta/Smad signaling pathway - cell viability counter screen (AID 1346829); further: nearly all actives have a fitted effect of over 45% in size; further: potency means the concentration at half of the fitted maximal effect
How it was run: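 In parallel with the Smad reporter read, viability of HEK 293T cells stably carrying SBE-bla is quantified by ATP luminescence following 5 hr compound treatment.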

[14] = qHTS assay to identify small molecule agonists of the TGF-beta/Smad signaling pathway (AID 1346859; active means well fitted activation curve with a large enough effect in the signal ratio in the repeat runs, not every such curve was filed as active; the % refers to the signal ratio; further: series mostly up to about 77 µM)
How it was run: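 Read-out: fluorescence at 460 and 530 nm (405 nm excitation) after a 2 hr room-temperature incubation with beta-lactamase FRET substrate. SBE-bla HEK 293T cells had been treated with test compounds for 5 hr at 37 C.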

[15] = target: Thyrotropin-releasing hormone receptor (Homo sapiens) (UniProt P34981); assay: qHTS assay to identify small molecule antagonists of the thyrotropin-releasing hormone receptor (TRHR) signaling pathway (AID 1346877; active means well fitted inhibition curve with a large enough effect in the repeat runs, not every such curve was filed as active; further: potency means the concentration at half of the fitted maximal effect)
How it was run: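 Cells (TRHR-HEK293) are plated and kept 18 h at 37 °C/5% CO2. A calcium-sensitive dye is added for 2 h, compound follows for 5 min at room temperature, and TRH is then given at 1 nM final.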

[16] = target: Thyrotropin-releasing hormone receptor (Homo sapiens) (UniProt P34981); assay: qHTS assay to identify small molecule agonists of the thyrotropin-releasing hormone receptor (TRHR) signaling pathway (AID 1346891; calls by dose curve;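 further: HEK293 cells expressing TRHR with calcium dye readout; series mostly up to about 58 µM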)
How it was run: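 HEK293/TRHR cells, 1500 per well, 18 h 37 °C; Ca dye 2 h 37 °C; pin-tool compound addition (agonist mode); kinetic fluorescence 3 min, 1 s reads; 15 concentrations, triplicate.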

[17] = Human pregnane X receptor (PXR) small molecule agonists, qHTS cell viability counter screen (AID 1346977); further: nearly all actives have a fitted effect of over 50% in size; further: potency means the concentration at half of the fitted maximal effect
How it was run: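 Fluorescence read-out (CellTiter-Fluor) of viability in PXR-Luc HepG2 cells, multiplexed with the luciferase agonist read. Compounds in DMSO added after 5hr plating; 24hr total exposure at 37C, 5% CO2.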

[18] = target: Progesterone receptor (Homo sapiens) (UniProt P06401); assay: qHTS assay to identify small molecule agonists of the progesterone receptor (PR) signaling pathway (AID 1346784; calls by dose curve; further: nearly all actives have a fitted effect of over 30% in size)
How it was run: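 HEK 293T PR-UAS-bla reporter cells, 2% charcoal-stripped FBS; 6 hr settle at 37C/5% CO2, compound (DMSO) 16 hr, LiveBLAzer B/G FRET substrate 2 hr RT, fluorescence intensity read.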

Chain of Estrogen receptor (Homo sapiens) (P03372 whole entry, looked up): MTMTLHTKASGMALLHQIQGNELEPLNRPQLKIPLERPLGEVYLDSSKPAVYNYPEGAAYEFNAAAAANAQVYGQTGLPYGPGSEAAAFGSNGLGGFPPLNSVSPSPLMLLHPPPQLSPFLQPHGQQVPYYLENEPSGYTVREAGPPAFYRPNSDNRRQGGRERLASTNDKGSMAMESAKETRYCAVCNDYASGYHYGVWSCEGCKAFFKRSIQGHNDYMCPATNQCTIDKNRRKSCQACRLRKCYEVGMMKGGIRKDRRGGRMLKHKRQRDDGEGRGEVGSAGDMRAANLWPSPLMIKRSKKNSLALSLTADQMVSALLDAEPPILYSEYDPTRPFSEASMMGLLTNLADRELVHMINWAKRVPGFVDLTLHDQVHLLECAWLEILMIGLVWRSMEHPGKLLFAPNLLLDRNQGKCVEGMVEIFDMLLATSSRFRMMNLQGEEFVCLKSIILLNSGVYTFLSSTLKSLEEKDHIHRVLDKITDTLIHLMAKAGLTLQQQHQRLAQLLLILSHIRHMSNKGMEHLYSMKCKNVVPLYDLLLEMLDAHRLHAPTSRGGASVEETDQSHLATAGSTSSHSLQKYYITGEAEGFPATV
Chain of Androgen receptor (Homo sapiens) (P10275 whole entry, looked up): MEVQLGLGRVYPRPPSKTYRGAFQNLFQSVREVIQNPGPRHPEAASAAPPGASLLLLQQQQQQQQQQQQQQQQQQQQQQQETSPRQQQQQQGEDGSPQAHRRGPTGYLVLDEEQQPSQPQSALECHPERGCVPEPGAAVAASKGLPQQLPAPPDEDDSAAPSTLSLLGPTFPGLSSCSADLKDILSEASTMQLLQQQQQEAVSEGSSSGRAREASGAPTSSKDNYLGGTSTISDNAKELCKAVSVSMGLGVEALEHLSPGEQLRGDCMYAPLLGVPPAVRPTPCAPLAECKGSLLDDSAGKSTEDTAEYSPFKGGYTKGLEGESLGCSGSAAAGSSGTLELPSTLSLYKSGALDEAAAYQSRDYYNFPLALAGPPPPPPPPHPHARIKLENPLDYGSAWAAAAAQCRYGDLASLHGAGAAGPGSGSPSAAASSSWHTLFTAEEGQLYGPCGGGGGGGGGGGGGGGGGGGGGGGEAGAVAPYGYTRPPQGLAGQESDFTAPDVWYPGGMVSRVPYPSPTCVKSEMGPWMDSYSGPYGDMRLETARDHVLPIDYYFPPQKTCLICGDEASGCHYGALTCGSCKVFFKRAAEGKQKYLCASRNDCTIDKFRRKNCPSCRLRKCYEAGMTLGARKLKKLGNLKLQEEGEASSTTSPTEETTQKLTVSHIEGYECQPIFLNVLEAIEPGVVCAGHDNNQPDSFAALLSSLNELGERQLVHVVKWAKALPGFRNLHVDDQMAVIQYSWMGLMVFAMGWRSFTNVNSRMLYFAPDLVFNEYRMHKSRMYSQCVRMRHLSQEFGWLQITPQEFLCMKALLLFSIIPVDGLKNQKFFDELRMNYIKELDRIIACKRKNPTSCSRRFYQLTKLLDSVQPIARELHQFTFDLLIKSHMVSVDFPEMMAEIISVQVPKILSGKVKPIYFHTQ
Chain of Thyrotropin receptor (Homo sapiens) (P16473 whole entry, looked up): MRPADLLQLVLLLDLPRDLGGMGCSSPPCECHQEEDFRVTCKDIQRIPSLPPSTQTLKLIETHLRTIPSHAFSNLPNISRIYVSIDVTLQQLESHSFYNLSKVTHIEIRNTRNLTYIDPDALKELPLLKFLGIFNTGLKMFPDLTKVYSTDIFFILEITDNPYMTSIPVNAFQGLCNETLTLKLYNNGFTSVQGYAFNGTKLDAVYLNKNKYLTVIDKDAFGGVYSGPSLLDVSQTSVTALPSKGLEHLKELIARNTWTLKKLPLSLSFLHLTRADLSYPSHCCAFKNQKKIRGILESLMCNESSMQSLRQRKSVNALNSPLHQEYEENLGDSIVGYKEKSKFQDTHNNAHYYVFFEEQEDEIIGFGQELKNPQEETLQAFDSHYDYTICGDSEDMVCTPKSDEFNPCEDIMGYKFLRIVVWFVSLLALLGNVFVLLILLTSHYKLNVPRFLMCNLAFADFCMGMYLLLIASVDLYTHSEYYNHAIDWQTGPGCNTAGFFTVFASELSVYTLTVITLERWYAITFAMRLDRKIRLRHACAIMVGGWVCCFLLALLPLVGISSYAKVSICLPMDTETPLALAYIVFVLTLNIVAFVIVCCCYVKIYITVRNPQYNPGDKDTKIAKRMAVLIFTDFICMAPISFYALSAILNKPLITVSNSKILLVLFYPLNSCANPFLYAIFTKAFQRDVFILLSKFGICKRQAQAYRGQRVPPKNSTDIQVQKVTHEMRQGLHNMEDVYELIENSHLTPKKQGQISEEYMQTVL
Chain of Thyrotropin-releasing hormone receptor (Homo sapiens) (P34981 whole entry, looked up): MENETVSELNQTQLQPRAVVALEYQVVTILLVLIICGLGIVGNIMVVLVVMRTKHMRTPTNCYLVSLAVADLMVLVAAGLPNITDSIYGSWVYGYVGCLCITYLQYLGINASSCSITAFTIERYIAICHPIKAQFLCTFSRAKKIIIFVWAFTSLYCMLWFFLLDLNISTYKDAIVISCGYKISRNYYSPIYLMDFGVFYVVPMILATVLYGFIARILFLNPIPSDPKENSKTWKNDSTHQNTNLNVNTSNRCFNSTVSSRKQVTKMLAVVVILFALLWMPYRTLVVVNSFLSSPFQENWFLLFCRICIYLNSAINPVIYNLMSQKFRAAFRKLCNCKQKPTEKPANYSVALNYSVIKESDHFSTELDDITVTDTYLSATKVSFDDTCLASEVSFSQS
Chain of Progesterone receptor (Homo sapiens) (P06401 whole entry, looked up): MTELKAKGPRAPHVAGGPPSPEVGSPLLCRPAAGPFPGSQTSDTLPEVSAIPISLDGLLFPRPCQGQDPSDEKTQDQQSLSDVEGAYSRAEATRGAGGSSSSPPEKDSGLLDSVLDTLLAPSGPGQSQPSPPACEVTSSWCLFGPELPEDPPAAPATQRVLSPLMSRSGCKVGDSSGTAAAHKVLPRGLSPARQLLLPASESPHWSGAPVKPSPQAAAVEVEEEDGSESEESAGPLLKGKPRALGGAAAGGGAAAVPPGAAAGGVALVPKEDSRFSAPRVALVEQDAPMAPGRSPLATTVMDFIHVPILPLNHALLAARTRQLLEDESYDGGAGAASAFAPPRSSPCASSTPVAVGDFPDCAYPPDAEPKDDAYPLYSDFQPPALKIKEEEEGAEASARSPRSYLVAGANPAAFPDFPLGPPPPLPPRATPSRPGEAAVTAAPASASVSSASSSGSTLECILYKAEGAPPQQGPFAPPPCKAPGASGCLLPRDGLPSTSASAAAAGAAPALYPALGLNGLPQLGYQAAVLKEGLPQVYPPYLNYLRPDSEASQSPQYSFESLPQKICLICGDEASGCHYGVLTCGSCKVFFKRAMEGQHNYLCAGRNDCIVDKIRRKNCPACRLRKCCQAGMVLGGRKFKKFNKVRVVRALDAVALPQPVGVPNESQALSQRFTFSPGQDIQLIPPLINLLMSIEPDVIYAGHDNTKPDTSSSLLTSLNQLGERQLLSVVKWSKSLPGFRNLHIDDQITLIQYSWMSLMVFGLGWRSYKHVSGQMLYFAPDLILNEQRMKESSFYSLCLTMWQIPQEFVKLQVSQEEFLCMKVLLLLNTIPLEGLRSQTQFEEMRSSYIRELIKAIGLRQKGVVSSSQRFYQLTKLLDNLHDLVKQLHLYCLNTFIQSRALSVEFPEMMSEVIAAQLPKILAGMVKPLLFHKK

| Compound | Potency [1] | Potency [2] | outcome [3] | Potency [4] | Potency [5] | Potency [6] | Potency [7] | Potency [8] | Potency [9] | Potency [10] | Potency [11] | Potency [12] | Potency [13] | Potency [14] | Potency [15] | outcome [16] | Potency [17] | Potency [18] |
| --- | --- | --- | --- | --- | --- | --- | --- | --- | --- | --- | --- | --- | --- | --- | --- | --- | --- | --- |
| C=CC(=O)OCC(CC)(COC(=O)C=C)COC(=O)C=C | 62.8 µM (active) and 24.3 µM (active) | 62.8 µM (active) and 19.3 µM (active) | inactive | 31.5 µM (active) and 19.3 µM (active) | inactive | inactive | inactive | 70.4 µM (active) and 43.3 µM (active) | 25 µM (active) and 17.2 µM (active) | 56 µM (active) and 43.3 µM (active) | 70.4 µM (active) and 24.3 µM (active) | inactive | inactive | inactive | inactive | inactive | 31.6 µM (active) and 30.6 µM (active) | – |
| CCC1(c2ccc(N)cc2)CCC(=O)NC1=O (stereo unspecified) | inactive | inactive | inactive | inactive | inactive | – | – | inactive | inactive | – | inactive | inactive | inactive | inactive | inactive | inactive | inactive | inactive |
| C[N+](C)(C)C | inactive | inactive | – | inactive | inactive | inactive | inactive | inactive | inactive | – | inactive | inactive | inactive | inactive | inactive | inactive | inactive | inactive |
| CCOP(=S)(OCC)SCSC(C)(C)C | inactive | inactive | – | – | inactive | inactive | – | inactive | – | 48.6 µM (active) | inactive | inactive | inactive | inactive | – | – | inactive | inactive |
| CCOP(=O)(O)OCC (tested in a mixture with another compound) | inactive and 27.1 µM (active) | inactive and 48.2 µM (active) | – | inactive and 30.4 µM (active) | – | – | – | inactive and 60.6 µM (active) | inactive and 60.6 µM (active) | – | inactive | – | inactive and 54.5 µM (active) | inactive | – | – | inactive and 24.1 µM (active) | – |
| O=C1C(Cl)=C(Cl)C(=O)c2ccccc21 | 48.7 µM (active) and 54.5 µM (active) | 27.4 µM (active) and 27.3 µM (active) | – | 19.4 µM (active) and 30.6 µM (active) | inactive | – | – | 43.4 µM (active) and 61.1 µM (active) | 48.6 µM (active) | 61.3 µM (active) and 61.1 µM (active) | 61.1 µM (active) | 49.1 µM (active) and 49 µM (active) | 49.1 µM (active) and 43.6 µM (active) | – | 21.4 µM (active) and 21.3 µM (active) | inactive | 39.8 µM (active) | – |
| CC(C)(C#N)N=NC(C)(C)C#N | inactive | inactive | – | inactive | inactive | inactive | inactive | inactive | inactive | inactive | inactive | inactive | inactive | inactive | inactive | inactive | inactive | – |
| [Cl-].[Cl-].[Cl-].[Fe+3] | inactive | inactive | – | inactive | – | – | – | inactive | inactive | – | inactive | inactive | inactive | inactive | – | – | inactive | inactive |
| CCCCCCCCCC(CC)c1ccc(S(=O)(=O)O)cc1 (stereo unspecified) | inactive | – | – | – | – | – | – | inactive | – | – | 27 µM (active) [middle of 4 runs] | inactive | inactive | inactive | – | – | inactive | – |
| CCCCOCC1CO1 (stereo unspecified) | inactive | inactive | – | inactive | inactive | inactive | inactive | inactive | inactive | – | inactive | inactive | inactive | inactive | inactive | inactive | inactive | – |
| O=NN(c1ccccc1)c1ccccc1 | inactive | inactive | – | inactive | inactive | inactive | inactive | inactive | inactive | inactive | inactive | inactive | inactive | inactive | inactive | inactive | inactive | – |
| CCC[CH2][Sn]([Cl])([CH2]CCC)[CH2]CCC | 687 nM (active) and 1.54 µM (active) | 1.22 µM (active) and 1.37 µM (active) | – | 1.73 µM (active) and 1.93 µM (active) | inactive | inactive | 12.2 µM (active) | 10.9 µM (active) and 30.6 µM (active) | – | 1.73 µM (active) and 3.44 µM (active) | 1.73 µM (active) and 2.17 µM (active) | 1.38 µM (active) and 2.19 µM (active) | 1.55 µM (active) and 977 nM (active) | – | – | – | 562 nM (active) and 433 nM (active) | – |
| Clc1ccc(C(Cl)(Cl)Cl)cc1 | inactive | inactive | – | inactive | inactive | inactive | inactive | inactive | inactive | inactive | inactive | inactive | inactive | inactive | inactive | inactive | inactive | inactive |
